High-throughput results deposited in PubChem BioAssay by National Center for Advancing Translational Sciences (NCATS).
Vif-A3G inh: qHTS for Inhibitors of Vif-A3G Interactions: qHTS; DNA dC->dU-editing enzyme APOBEC-3G (Homo sapiens), Q9HC16; HeLa A3G-eYFP + Vif (tagged APOBEC3G with the HIV-1 protein that degrades it), YFP fluorescence, overnight; Potency, µM (series often up to 46.1 µM), for the others: at the highest dose activity, negative = active, hits mostly inhibitors; 410,000 compounds, 0.076% hits; AID 602310, 2012; also: % is scaled to controls: 0 for no effect and ±100 for the full control effect; nearly all actives have a fitted effect of over 60% in size
Target sequence (Q9HC16 whole entry, looked up): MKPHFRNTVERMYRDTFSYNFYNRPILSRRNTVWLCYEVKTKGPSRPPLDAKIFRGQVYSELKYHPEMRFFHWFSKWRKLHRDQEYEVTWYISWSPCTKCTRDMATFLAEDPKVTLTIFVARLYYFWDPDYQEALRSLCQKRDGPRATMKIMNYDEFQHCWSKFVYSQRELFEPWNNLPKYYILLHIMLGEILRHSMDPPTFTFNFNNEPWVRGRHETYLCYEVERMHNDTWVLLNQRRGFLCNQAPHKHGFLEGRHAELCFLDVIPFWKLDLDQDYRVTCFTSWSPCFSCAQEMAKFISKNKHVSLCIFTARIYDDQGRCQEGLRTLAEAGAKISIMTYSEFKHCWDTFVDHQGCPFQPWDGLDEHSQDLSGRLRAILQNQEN
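HeLa cells stably expressing Vif and C-terminally eYFP-tagged A3G, seeded overnight at 37 deg C, then exposed to compound by pintool overnight at 37 deg C. Rise in yellow fluorescence (Ex 488/Em 500-530, Acumen) marks blocked Vif-driven A3G degradation.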
Epigenetic derep: Quantitative High-Throughput Screen for Regulators of Epigenetic Control; murine LDR cells, GFP reporter derepression, 30 h; Potency, µM (highest dose often 53.9 µM), for inactives: at the top dose GFP activation, usual class: activators; 280,000 compounds, 0.2% hits; AID 1865, 2009; also: % of control where 0% means no effect; nearly all actives have a fitted effect of over 60% in size
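Readout is the number of GFP-expressing murine LDR cells, counted by cytometry following washing. Cells were treated with compound for 30 h at 37 C; the stably integrated CMV-GFP locus is normally silent.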
Vif-A3F inh: qHTS for Inhibitors of Vif-A3F Interactions: qHTS. AID 602313, 2012. Potency, µM (titrated, usually from 46.1 µM), for the others: at the highest dose activity, negative = active. HeLa A3F-eYFP + Vif (tagged APOBEC3F with the HIV-1 protein that degrades it), YFP fluorescence increase. 390,000 compounds, 0.2% hits; also: % of control where 0% means no effect; nearly all actives have a fitted effect of over 65% in size
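Fluorescence increase (Ex 488/Em 500-530) after overnight compound treatment at 37 deg C flags inhibition of Vif-driven A3F-eYFP loss in stable HeLa A3F-eYFP/Vif cells seeded overnight beforehand.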
PINK1 modulator: A Quantitative High throughput Screen to Identify Chemical Modulators of PINK1 Expression; PINK1 immunofluorescence, high-content cytometry, 24 h; Potency, µM (top dose mostly 76.6 µM), for inactives: top-dose activation (PINK1 increase), actives largely listed as activators; 410,000 compounds, 0.2% hits; AID 624263, 2012; active = well fitted activation curve with a large enough effect; inconclusive = small, poorly fitted or top-dose-only effect; cell line not stated here; also: % of control where 0% means no effect; nearly all actives have a fitted effect of over 65% in size
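Stable cell line, 250 cells/well, 12 h attachment; compounds pinned at 5 concentrations, 24 h; CCCP control. Fixed with nuclear dye, primary antibodies 12 h at 10 degrees C, secondary plus cell stain; laser-scanning cytometer read.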
* hit, by the source's call; ? = inconclusive; / = no result shown; [ ] = another dose, or the depositor's remark. Sampled rows, rich in hits. Any-hit rate of the full collection: about 0.51%. Unless noted, calls follow the shape of the dose curve; as a rule, active = well fitted curve in the direction sought with a large enough effect; inconclusive = small, poorly fitted or top-dose-only effect, or another doubt; inactive = no such curve, though single readings can be large; an effect the other way counts as inactive or inconclusive. Potency is read from the fitted curve at half-maximal effect.

SMILES	Vif-A3G inh	Epigenetic derep	Vif-A3F inh	PINK1 modulator
CCN(C(=O)CSc1nc2ccccc2nc1Cc1ccc(F)cc1)c1cccc(C)c1	-1%	-3%	1%	0%
COC(=O)CSc1nc(C)cc(C(F)(F)F)c1C#N	-1%	-2%	-5%	0%
CCCSc1nnc(N2C(=O)C(O)=C(C(=O)c3ccco3)C2c2ccccc2F)s1 (stereo unspecified)	?	/	3.2µM*	2%
CC(C)(C)n1ncc2c(=O)n(Cc3ccc(SC(F)(F)F)cc3)cnc21	0%	/	/	/
CC1CC(=O)C2=C(C1)OC(N)=C(C#N)C2c1coc2ccccc2c1=O (stereo unspecified)	-15%	0%	11µM*	1%
Cc1cnc(SCC2CCCO2)nc1C1CCCN(Cc2cc3c(cc2Cl)OCO3)C1 (stereo unspecified)	/	/	/	1%
N#C/C(=C\c1ccccc1[N+](=O)[O-])C(=O)NCc1ccccc1	-6%	1%	13µM*	9%
O=C1c2cccc3c(N4CCCCC4)ccc(c23)C(=O)N1c1ccccc1O	14%	?	8.9µM*	5%
CCN1C(=O)CC(CC(=O)N2CCC(c3nc4ccc(F)cc4[nH]3)CC2)(c2ccccc2C)C1=O (stereo unspecified)	/	/	/	1%
CNc1ncnc2sc(-c3ccccc3)cc12	-12%	0%	6%	-1%
COc1ccc(CN2CCC3(CC2)c2ccccc2[C@@H](NC(=O)c2ccccc2)[C@@H]3O)cc1O	/	/	/	0%
COc1ccc(/C=C(\C#N)c2nc3ccccc3[nH]2)cc1O	-19%	/	-24%	8%
COc1ccc2nc(N3CCCCC3)c(C#N)cc2c1	-7%	-1%	-19%	1%
c1csc(CNc2nc(-c3ccoc3)nc3ccccc23)c1	/	/	/	0%
O=C(C1CC12CCN(Cc1cccc3cccnc13)CC2)N1CCN(Cc2cccs2)CC1 (stereo unspecified)	/	/	/	1%
COC(=O)c1cc(Cl)c(NC(=O)/C=C/c2ccc(Cl)cc2)cc1OC	1%	0%	0%	?
Cc1ccc(Cc2c(-c3ccc(Br)cc3)nc3ccc(Br)cn23)cc1	?	/	-20%	7%
CNC(=S)N/N=C(\C)c1ccc(Cl)s1	1%	0%	7.9µM*	-1%
CSc1nsc(/C=C/Nc2ccc(O)cc2C)c1C#N	?	?	10µM*	4%
Cc1ccc(NC(=O)c2ccccc2NS(=O)(=O)c2ccc(F)cc2)cc1S(=O)(=O)N1CCCCC1	-6%	-2%	3%	11µM*
Cc1ccccc1C1=C/C(=C(\SS/C(C(=O)c2ccc(OCC(=O)O)c(Cl)c2Cl)=C2\C=C(c3ccccc3C)SS2)C(=O)c2ccc(OCC(=O)O)c(Cl)c2Cl)SS1	4%	/	0%	35µM*
O=C(C[n+]1ccccc1Cl)c1cccc([N+](=O)[O-])c1	1%	/	/	/
COC1C(O)C(CO)OC1n1c(Br)nc2c(=O)[nH]c(N)nc21 (stereo unspecified)	/	0%	/	0%
CCN1CCc2c(sc(NC(=O)Nc3ccc(Cl)c(Cl)c3)c2C(N)=O)C1	?	?	?	14µM*
O=C(Nc1nc2ccccc2[nH]1)c1cccc([N+](=O)[O-])c1	2%	1%	9%	11%
SMILES	Vif-A3G inh	Epigenetic derep	Vif-A3F inh	PINK1 modulator
O=C(NNC(=S)Nc1cccc(C(F)(F)F)c1)c1cccc(Cl)c1	-5%	1%	-9%	16µM*
CC(NC(=O)c1ccco1)c1nnc2n1CCN(Cc1ccc(N(C)C)cc1)CC2 (stereo unspecified)	/	/	/	1%
c1ccc2c(CCc3c[nH]c4ccccc34)ccnc2c1	11µM*	/	/	1%
CN1CC=C2C(C#N)=C(N)C(C#N)(C#N)C(c3cccc(Cl)c3Cl)C2C1 (stereo unspecified)	-26%	-1%	?	14µM*
CCCCCCSc1cccc(-c2nc3ccc(C)cn3c2NCc2ccccc2)c1	-1%	/	?	25µM*
CN(C)CC(C)(C)CNC(=O)c1cnn(-c2nccc(-c3ccc4c(c3)OCO4)n2)c1-c1ccco1	/	/	/	-1%
Cc1ccc(C(=O)/C=C\C(=O)c2ccc(C)cc2)cc1	-13%	0%	8%	2%
CSc1nsc(/C=C/Nc2ccc(F)cc2)c1C#N	?	10µM*	22µM*	0%
CCOc1cc(CNc2ccc(N3CCCCC3)cc2)cc(Br)c1OCC(=O)NC(C)(C)C	-19%	-1%	?	14µM*
Cc1ccc(NS(=O)(=O)c2cc([N+](=O)[O-])ccc2N/N=C/c2sc(N3CCOCC3)nc2-c2ccccc2)c(C)c1	?	32µM*	-395%	13%
NC(=O)C1CCN(c2nc(C3CC3)nc3c2nnn3Cc2ccccc2Cl)CC1	-4%	0%	0%	11µM*
CO[C@H]1[C@H](NC(=O)c2ccsc2)c2ccccc2C12CCN(Cc1cccc3ncccc13)CC2	/	/	/	1%
N#Cc1c(C(F)(F)F)cc(-c2ccc(F)cc2)nc1SCC(=O)O	1%	0%	2%	-1%
O=C(Nc1cccc(S(=O)(=O)N2CCCCC2)c1)c1ccccc1NS(=O)(=O)c1ccc(F)cc1	-7%	3%	-3%	14µM*
Cc1ccc(C)c(NC(=O)c2ccccc2NS(=O)(=O)c2cc([N+](=O)[O-])ccc2C)c1	7%	2%	-1%	8.9µM*
C/C(=N\NC(=O)c1cccc(Cl)c1)C1C(=O)c2ccccc2C1=O	3%	-4%	10%	40µM*
O=[N+]([O-])c1cc(C(F)(F)F)ccc1NCCc1c[nH]c2ccc(O)cc12	0%	-1%	-8%	11µM*
O=C(c1ccc(N2CCC(NCCCn3ncc4ccccc43)CC2)cc1)N1CCc2ccccc2C1	/	/	/	1%
CCOC(=O)N1CCN(Cc2ccc3c(c2)CN(C(=O)c2ccc(C#CC(C)(C)O)o2)CCO3)CC1	/	/	/	1%
CC(C)(C)n1ncc2c(=O)n(Cc3ccc(SC(=O)O)cc3Cl)cnc21	3%	/	/	/
CCN1c2ccccc2NC2C1C(C(C)=O)C(=O)N2c1ccc(Cl)cc1 (stereo unspecified)	?	25µM*	22µM*	5%[38.3 µM]
Cc1cc(/C=N/NC(N)=S)c(O)c(/C=N/NC(N)=S)c1	-6%	1%	?	45µM*
